Compound activity deposited in PubChem by NMMLSC.
This is a sample that favours compounds with a hit; in the whole collection about 0.89% have one here.
CIT2-GFP yeast: modulators of CIT2-GFP expression in yeast, primary screen, S. cerevisiae, GFP fusion, multiplex flow cytometry, MLPCN library | 320,000 compounds, 0.065% hits | S. cerevisiae CIT2-GFP strain, 3 h; 100 means same as DMSO wells | AID 2029, 2009 | GFP response vs DMSO, % at 10 µM;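 active = GFP response relative to DMSO above a set limit, near the screen mean plus 3 SD, cut at about 150% in these data; inconclusive = Fewer than 70 cells measured for a yeast strain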;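 also: ratio of well median GFP fluorescence to mean of DMSO wells on the plate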
LAP4 TOR yeast: modulators of LAP4-GFP expression in yeast, primary screen, S. cerevisiae, multiplex flow cytometry, MLPCN library | 320,000 compounds, 0.34% hits | GFP response vs DMSO, % at 10 µM | 3 h; median GFP as percent of DMSO wells;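 active = GFP response vs DMSO above a set limit, about the screen mean plus 3 SD, cut at about 150% in these data; inconclusive = under 70 cell events counted for the yeast strain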
MEP2 TOR yeast: modulators of MEP2-GFP levels in yeast, primary screen, S. cerevisiae, multiplex flow cytometry, MLPCN library; S. cerevisiae MEP2-GFP strain, 3 h; 100% = DMSO control level; GFP response vs DMSO, % at 10 µM; 330,000 compounds, 0.51% hits;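 active = GFP response versus DMSO above a set limit, roughly screen mean plus 3 SD, cut at about 180% in these data; inconclusive = fewer than 70 cells counted for a yeast strain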;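 also: median GFP fluorescence of the barcode-gated MEP2-GFP cells per well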
RPL19A-GFP yeast: RPL19A-GFP expression modulators in yeast, primary screen, cell-based, S. cerevisiae, multiplex flow cytometry, MLPCN; S. cerevisiae RPL19A-GFP strain, 3 h; stronger effect = lower value; percent response vs DMSO, % at 10 µM; 330,000 compounds, 0.3% hits; AID 2025, 2009;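 active = percent response vs DMSO below 50%; inconclusive = fewer than 70 events counted for the yeast strain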;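 also: median channel GFP fluorescence of the barcoded RPL19A-GFP strain; lower means less RPL19A-GFP as with rapamycin TOR inhibition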
AGP1 TOR yeast: modulators of AGP1-GFP expression in yeast TOR pathway, primary screen, cell-based, multiplex flow cytometry, S. cerevisiae, MLPCN library. 3 h; GFP as percent of DMSO wells. GFP response vs DMSO, % at 10 µM. 320,000 compounds, 0.02% hits. AID 2066, 2009;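 active = GFP response relative to DMSO above a set limit, near screen average plus 3 SD, cut at about 150% in these data; inconclusive = fewer than 70 cells counted for the yeast strain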;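 also: median GFP channel fluorescence of the gated AGP1 strain per well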
Numbers stand for hits; - = inactive; ? = inconclusive; . = no result shown; [ ] = remark or other dose.

SMILES	CIT2-GFP yeast	LAP4 TOR yeast	MEP2 TOR yeast	RPL19A-GFP yeast	AGP1 TOR yeast
COC(=O)C1CN(C(=O)COc2ccc(Cl)cc2C)c2ccccc2O1 (stereo unspecified)	-	-	-	-	-
CC1CC1C(=O)OCc1cc(=O)n2cc(Br)ccc2n1 (stereo unspecified)	-	-	-	-	-
Cc1nnc2sc(SCC(=O)Nc3nccs3)nn2c1=O	?	-	235[may fluoresce violet]	22[may fluoresce violet]	?
COc1cc(/C=N/N(C)C)cc(Br)c1O	?	-	461[may fluoresce violet]	40[may fluoresce violet]	?
Cc1ccc(S(=O)(=O)NCC(C)n2nc(C)cc2C)cc1 (stereo unspecified)	-	-	-	-	-
CC(=O)NCC(=O)NC(C(=O)Nc1ccc2c(c1)OCCO2)c1ccc(C)cc1 (stereo unspecified)	?	?	?	40[may fluoresce violet]	?
Cc1ccc(S(=O)(=O)N(CC(=O)Nc2cccnc2)c2ccccc2C)cc1	-	-	188	-	-
O=C1/C(=C\c2cccs2)SC(=S)N1C1CCS(=O)(=O)C1 (stereo unspecified)	?	?	?	13[may fluoresce violet]	?
C=CCNC(=O)c1c(Br)cnn1-c1ccc(C)cc1	-	-	-	-	-
COc1ccc(Nc2cc(C(=O)NCCCN3CCN(C)CC3)c3ccccc3n2)cc1	?	-	244.1[may fluoresce violet]	47.4[may fluoresce violet]	-
CN1CCN(S(=O)(=O)c2cccc(C(=O)Nc3nccs3)c2)CC1	-	-	-	-	-
O=C(Nc1nc2c(s1)CN(Cc1ccccc1)CC2)c1cccc(S(=O)(=O)N2CCc3ccccc32)c1	?	?	?	20[may fluoresce violet]	?
Cc1ccc(S(=O)(=O)NC(C(=O)N2CCOCCOCCOCC2)C(C)C)cc1 (stereo unspecified)	?	?	?	14[may fluoresce violet]	?
CN(C)/C=C1\C(=O)ON=C1c1ccccc1	-	-	-	-	-
Cc1ccc(S(=O)(=O)CC(=O)Nc2ccc(S(=O)(=O)Nc3ccccn3)cc2)cc1	-	-	-	-	-
O=C1c2ccccc2C2=Nc3ccccc3SC(c3cccc(F)c3)C12 (stereo unspecified)	-	-	180	-	-
O=c1c(Cl)c(O)c2cccc3c4ccccc4n1c23	-	-	-	-	-
O=C(NCc1ccccc1Br)c1ccc2c(c1)OCCO2	-	-	-	-	-
Cc1ccc2oc(C(=O)Nc3cc(C)on3)c(C)c2c1	-	-	-	-	-
COc1cc(OC)cc(C(=O)NC(=S)NNC(=O)c2cnccn2)c1	-	-	-	-	-
N#Cc1c(NCCCO)nc(-c2ccco2)c2c1CCCC2	?	-	243[may fluoresce violet]	-	-
COc1ccc(-n2nc3c(N4CCC(C(=O)NCc5cccc(C)c5)CC4)nnc(C)c3c2C)cc1	?	-	235[may fluoresce violet]	-	?
C=CC[n+]1c(/C=C/c2ccc(OC(C)=O)c(OC)c2)ccc2ccccc21	-	-	-	-	-
COC(=O)CNC(=O)C1CCN(S(=O)(=O)c2cccc3nsnc23)CC1	?	-	-	20[may fluoresce violet]	?
CCN1CCN(CCC(=O)Nc2ccc(F)c(F)c2)CC1	-	-	-	-	-
SMILES	CIT2-GFP yeast	LAP4 TOR yeast	MEP2 TOR yeast	RPL19A-GFP yeast	AGP1 TOR yeast
CC(C)=CCN1CCN(Cc2cccn2-c2ncccn2)CC1CCO (stereo unspecified)	-	-	-	-	-
CCOC(=O)c1c(O)c2cccc3c2n(c1=O)CC3	?	-	347[may fluoresce violet]	32[may fluoresce violet]	?
N=c1n(CCN2CCCCC2)c2ccccc2n1CC(=O)c1ccc(Cl)c(Cl)c1	-	168	-	-	-
COC(CN(C(=O)CCl)C(C(=O)NC1CCCCC1)c1ccc(Cl)cc1)OC (stereo unspecified)	-	-	-	-	-
CCc1cccc(NC(=O)CN(C)S(=O)(=O)c2cccs2)c1	-	-	-	-	-
O=C(NCC(c1ccc(F)cc1)N1CCOCC1)c1cc(F)c(F)c(F)c1F (stereo unspecified)	171	-	-	-	-
CC(C(=O)Nc1ccccc1)N(C)CCOc1ccccc1 (stereo unspecified)	?	-	298.6[may fluoresce violet]	40.0[may fluoresce violet]	-
O=C(NCc1ccncc1)c1cc(-c2ccc(Cl)cc2)oc1C(F)(F)F	-	-	-	-	-
Cc1cc(Cl)c(C(=O)Nc2cccc(C(F)(F)F)c2)c(C)n1	-	-	-	-	-
COc1ccccc1C(=O)Nc1nsc(-c2ccccc2)n1	-	151	-	-	-
CC(=O)Oc1c(C)cc(Cl)cc1C(=O)Nc1ccc([N+](=O)[O-])cc1Cl	153	-	-	-	-
CC(NC(=O)c1cc(S(=O)(=O)N(C)C)ccc1Cl)c1ccc(-n2ccnc2)cc1 (stereo unspecified)	-	-	-	-	-
Cc1ccc(C)c(-n2c(Cc3cc(=O)[nH]c(=O)[nH]3)nnc2SCC(=O)NCC2CCCO2)c1 (stereo unspecified)	?	-	234[may fluoresce violet]	23[may fluoresce violet]	?
FC(F)(F)c1cnc(-c2cnc(-c3ccccn3)nc2)c(Cl)c1	-	155	-	-	-
CN(C)C(C(=O)NC1CCCCC1)c1ccc(Cl)cc1 (stereo unspecified)	?	?	?	13[may fluoresce violet]	?
Cc1cc(=O)oc2cc(OCC(=O)NCCCn3ccnc3)ccc12	-	-	-	-	-
N#Cc1ccc(/C=C/C(=O)c2cccnc2)cc1	-	-	-	-	-
Nc1nc(N)c2c(n1)CCCC2	-	-	-	-	-
CCOc1ccccc1N1CN(C2CCCCC2)CNC1=S	-	-	-	-	-
CC(=O)NC(c1cc(Cl)c2cccnc2c1O)C(C)C (stereo unspecified)	-	-	-	-	-
Cc1nc(C(C)NC(=O)c2cc(COc3ccc(C)c(C)c3)on2)c(C)s1 (stereo unspecified)	?	-	-	17[may fluoresce violet]	?
COc1ccc(NC2=C(Cl)C(=O)N(c3ccccc3)C2=O)c(OC)c1	-	-	-	-	-
CC(C)N(Cc1cc2ccccc2[nH]c1=O)C(=O)c1cccc([N+](=O)[O-])c1	?	-	319[may fluoresce violet]	44[may fluoresce violet]	?
CCOC(=O)c1oc2ccccc2c1CSc1nnnn1-c1ccc(OC)cc1	?	-	248[may fluoresce violet]	-	?
Cc1ccc(S(=O)(=O)N2[C@@H](c3ccc(Cl)cc3)C(C(=O)O)=CC[C@H]2c2cccs2)cc1	-	-	-	-	-
SMILES	CIT2-GFP yeast	LAP4 TOR yeast	MEP2 TOR yeast	RPL19A-GFP yeast	AGP1 TOR yeast
O=C(CCN1C(=O)C2CC=C(Cl)CC2C1=O)NCc1ccccc1 (stereo unspecified)	?	?	206[may fluoresce violet]	?	?
CC(=O)c1sc2nc(C)c3c(c2c1N)CCCC3	-	167	-	-	-
COc1ccc(NC(=O)CCCCCn2nnc3ccccc3c2=O)cc1	-	-	-	-	-
COc1ccc(OCCCC(=O)Nc2nc(-c3ccccn3)cs2)cc1	-	-	-	-	-
O=C1OCCN1C(=O)[C@H]1[C@H](c2ccc(F)cc2)C(c2ccc(F)cc2)=NN1c1ccccc1	-	-	-	-	-
CCOc1cc(/C=C2\C(=O)ON=C2c2ccccc2)ccc1OC	-	-	-	-	-
Cc1nnc(NC(=O)c2cc3n(n2)C(C(F)(F)F)CC(C2CC2)N3)s1 (stereo unspecified)	-	-	-	-	-
